ROMK mod: modulates human ROMK potassium channel activity. Tet-inducible ROMK, thallium flux fluorescence; actives lie on both sides. B-score at 10 µM. actives 2% (n = 130,000). AID 1918;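 active means signal ratio slope over the read window, or its plate-corrected B-score, at least 3 SD from the plate mean, either direction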;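 further: B-score of the F/F0 ratio slope over 7 to 12 s after thallium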
L major viab: reduces viability of Leishmania major promastigotes; resazurin fluorescence viability; inhibition, % at 10 µM; actives 9% (n = 200,000); in the data active means inhibition above about 50%;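 further: promastigotes grown with compound for 44 hours at 28 °C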
Insulin prom inh: TRM-6 insulin promoter activity inhibition. TRM-6 cells (human fetal islet line), insulin promoter-eGFP reporter, imaging; reporter expression induced with tamoxifen. inhibition, % at 2 µM. actives 0.9% (n = 130,000). AID 1273;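 active means inhibition above the mean plus 3 SD, with well images judged a real hit on visual review, cut at about 60% in these data, passing the limit was not always enough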
bCat KO growth: beta-catenin-lacking colon tumor cell growth suppression | HCT116 beta-catenin knockout viability, CellTiter-Glo, 60 h; hits give low values | viability, % at 10 µM | actives 1.5% (n = 140,000) | AID 818;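 active means viability at or under a set limit, the compound median less 4 SD, cut at about 6% in these data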;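 further: 0% = Hyamine 1622 control at 20 µM and 100% = untreated cell control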
p97 ATPase inh: inhibitors of human p97 ATPase; P55072; inhibition, % at 8 µM; actives 0.42% (n = 220,000); recombinant p97 ATPase, Kinase-Glo ATP luminescence, 3 h; in the data active means inhibition above about 15%;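 further: 0% = DMSO vehicle and 100% = wells lacking enzyme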
Target sequence (P55072 whole entry, looked up): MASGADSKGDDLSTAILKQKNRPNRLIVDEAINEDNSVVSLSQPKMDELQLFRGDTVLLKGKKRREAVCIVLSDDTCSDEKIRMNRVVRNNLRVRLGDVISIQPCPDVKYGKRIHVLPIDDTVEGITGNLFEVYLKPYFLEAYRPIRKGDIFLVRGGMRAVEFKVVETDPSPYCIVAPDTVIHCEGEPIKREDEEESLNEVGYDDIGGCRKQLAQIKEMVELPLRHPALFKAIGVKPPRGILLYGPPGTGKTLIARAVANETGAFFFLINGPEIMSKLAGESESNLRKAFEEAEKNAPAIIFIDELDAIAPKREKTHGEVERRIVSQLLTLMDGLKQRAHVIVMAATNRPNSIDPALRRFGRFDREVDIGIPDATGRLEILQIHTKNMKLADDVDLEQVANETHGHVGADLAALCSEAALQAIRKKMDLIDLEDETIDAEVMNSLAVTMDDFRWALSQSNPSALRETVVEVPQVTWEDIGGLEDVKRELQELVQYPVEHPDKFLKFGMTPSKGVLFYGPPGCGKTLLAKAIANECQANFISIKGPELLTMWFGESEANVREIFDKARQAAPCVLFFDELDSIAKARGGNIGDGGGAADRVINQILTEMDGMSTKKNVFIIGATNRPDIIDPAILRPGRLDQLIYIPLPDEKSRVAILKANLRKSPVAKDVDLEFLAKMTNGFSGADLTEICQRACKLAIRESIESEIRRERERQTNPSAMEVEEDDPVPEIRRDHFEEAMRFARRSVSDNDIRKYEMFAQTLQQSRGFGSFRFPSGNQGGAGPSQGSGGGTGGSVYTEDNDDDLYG
HCT116 PTEN-null: PTEN-deleted cell growth suppression; viability, % at 10 µM; HCT116 PTEN-null viability, CellTiter-Glo, 60 h; hits give low values; actives 1.2% (n = 140,000); AID 827;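 active means viability at or below a set limit, 4 SD under the median of all tested compounds, cut at about 3.7% in these data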;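 further: PTEN knockout HCT116 line with beta catenin targeted HCT116 as companion control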
Numbers without * were called inactive. Hits are enriched below; roughly 10% of the tested compounds scored in any of these assays.

For Cn1nc(-c2ccc(Cl)cc2)cc1NC(=O)CSCC(=O)O the results were p97 ATPase inh 6.6.
`CC12COC3(C(=O)N4CCN(c5ccccn5)CC4)CC1CCC32C` (centres undefined) gave p97 ATPase inh 2.1.
CCOC(=O)c1cc(=O)n(-c2ccc(Cl)cc2C)[nH]1 was read as ROMK mod -0.644, L major viab 55.1*, Insulin prom inh -6.5, bCat KO growth 99.0, p97 ATPase inh 1.3 and HCT116 PTEN-null 94.8.
Screening CCCn1c2ccc(/C(C)=N\O)cc2c2cc(/C(C)=N/O)ccc21 returned L major viab 59.4*, Insulin prom inh -5.3, bCat KO growth 80.0, p97 ATPase inh 1.4 and HCT116 PTEN-null 71.6.
For Cc1ccc(-n2ncc3c(SCc4ccccn4)ncnc32)c(C)c1 the results were ROMK mod -1.32, L major viab 7.4, Insulin prom inh 42.9 and p97 ATPase inh -1.6.
CO/N=C/C1CCN(c2ncc(C(F)(F)F)cc2Cl)C1=O (centres undefined) was read as ROMK mod 0.0717, L major viab 0.4 and p97 ATPase inh -4.1.
Screening Cc1[nH]c2ccccc2c1CCN(Cc1cccnc1)C(=S)Nc1cccc(F)c1 returned ROMK mod 0.0843, L major viab 100.3*, Insulin prom inh -36.4 and p97 ATPase inh 4.5.
N#CNc1nc(O)cc(=O)[nH]1 was read as p97 ATPase inh 7.8.
Screening COc1ccc(C(=O)NCc2ccc(C)cc2)cc1S(=O)(=O)N1CCCc2ccccc21 returned ROMK mod -1.35, L major viab 99.0*, Insulin prom inh 0.0, bCat KO growth 70.9, p97 ATPase inh 0.0 and HCT116 PTEN-null 82.3.
`O=C(CCN1CCCCC1)NNC(=S)NC(=O)c1ccc(Br)cc1` gave ROMK mod -0.459, L major viab 75.0*, Insulin prom inh 13.0 and p97 ATPase inh -6.8.
`Cc1noc(/C=C/c2ccco2)c1S(=O)(=O)N1CCC(C(=O)N2CCc3ccccc3C2)CC1` gave L major viab 73.3*, bCat KO growth 15.4, p97 ATPase inh 6.4 and HCT116 PTEN-null 44.0.
C/C(=N\NC(=O)c1cc(-c2cccc([N+](=O)[O-])c2)n[nH]1)c1ccccc1O was read as L major viab -9.4, bCat KO growth 9.3, p97 ATPase inh 8.0 and HCT116 PTEN-null 2.9*.
CCc1nnc(NC(=O)CSc2nnc(-c3cc4ccccc4cc3O)n2CC)s1 was read as L major viab -15.2, Insulin prom inh -9.4, bCat KO growth 89.6, p97 ATPase inh -0.1 and HCT116 PTEN-null 81.7.
O=C(O)CCCNc1c(C(=O)Nc2ccc(Cl)cc2)cc([N+](=O)[O-])cc1[N+](=O)[O-] was read as ROMK mod 0.374, L major viab -4.7 and p97 ATPase inh 2.0.
For Cc1ccc(NC(=O)c2ccc(OC(=O)COc3ccc(Cl)cc3C)cc2)cc1 the results were ROMK mod 1.43, L major viab -6.6, Insulin prom inh -25.0, bCat KO growth 89.3, p97 ATPase inh 4.0 and HCT116 PTEN-null 81.1.
`CCS(=O)(=O)c1ccc(O)c(NC(=O)Nc2ccccc2)c1` gave L major viab -2.4, Insulin prom inh -58.3, bCat KO growth 105.9, p97 ATPase inh -6.8 and HCT116 PTEN-null 91.5.
Screening COc1ccccc1NC(=O)C1=C(C)Nc2nnnn2C1c1ccccn1 (centres undefined) returned L major viab 85.5*, Insulin prom inh 0.0, bCat KO growth 93.4, p97 ATPase inh 0.7 and HCT116 PTEN-null 86.3.
For COc1ccc(Cl)cc1NC(=S)Nc1cccnc1 the results were ROMK mod 0.0589, L major viab 8.1, Insulin prom inh 23.5 and p97 ATPase inh -0.2.
Screening COC(=O)c1cn(-c2ccc(Cl)cc2)c(=O)c2ccccc12 returned ROMK mod -0.784, L major viab 57.8*, Insulin prom inh 35.7, bCat KO growth 94.6, p97 ATPase inh 6.0 and HCT116 PTEN-null 89.3.
For CN(C)S(=O)(=O)c1cccc(C(=O)OCC(=O)N2c3ccccc3NC(=O)C2(C)C)c1 the results were L major viab -3.5, bCat KO growth 89.9, p97 ATPase inh -0.6 and HCT116 PTEN-null 86.2.
`CCOC(=O)c1ccc(NC(=O)Cn2ncc(Cl)c(Cl)c2=O)cc1` gave ROMK mod -0.758, L major viab 95.6*, Insulin prom inh -170.3, bCat KO growth 1.7*, p97 ATPase inh 3.6 and HCT116 PTEN-null 1.8*.

Screening data from PubChem.
